# Results taken from PubChem BioAssay (Tox21).
# Values joined by “and” are separate entries in the source; they are usually repeats but may differ in a detail not shown here. Identical values can stand only once. Records with an inconclusive call do not appear. Entries that show only a call come without a potency. Where a structure was tested more than once in an assay, its records may differ in their call. Active and inactive are the calls of the source. Unless noted, the call rests on the fitted dose curve; in most records, active means well fitted curve in the direction sought with a large enough effect in the repeat runs; inconclusive means weak or mixed curves; inactive means no such curve, though single readings can be large; an effect the other way counts as inactive or inconclusive.
# Assays:
# [1] = qHTS assay to identify small molecule antagonists of the estrogen related receptor (ERR) signaling pathway from Tox21 library - cell viability counter screen (AID 1224834); further: nearly all actives have a fitted effect of over 30% in size; further: potency means the concentration at half of the fitted maximal effect
# How it was run: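 Counter screen run in ERR cells (2,000 cells/well): cells pre-incubated 6 h, then treated with compounds for 17.5 h at 37 C. Fluorescence was read 30 min after CellTiter-Fluor addition.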
# [2] = biological target: Luciferin 4-monooxygenase (Photinus pyralis) (UniProt P08659); assay: qHTS assay to identify small molecule inhibitors of firefly luciferase (AID 1224835); further: nearly all actives have a fitted effect of over 25% in size; further: potency means the concentration at half of the fitted maximal effect
# Luciferin 4-monooxygenase (Photinus pyralis), sequence (P08659 whole entry, looked up): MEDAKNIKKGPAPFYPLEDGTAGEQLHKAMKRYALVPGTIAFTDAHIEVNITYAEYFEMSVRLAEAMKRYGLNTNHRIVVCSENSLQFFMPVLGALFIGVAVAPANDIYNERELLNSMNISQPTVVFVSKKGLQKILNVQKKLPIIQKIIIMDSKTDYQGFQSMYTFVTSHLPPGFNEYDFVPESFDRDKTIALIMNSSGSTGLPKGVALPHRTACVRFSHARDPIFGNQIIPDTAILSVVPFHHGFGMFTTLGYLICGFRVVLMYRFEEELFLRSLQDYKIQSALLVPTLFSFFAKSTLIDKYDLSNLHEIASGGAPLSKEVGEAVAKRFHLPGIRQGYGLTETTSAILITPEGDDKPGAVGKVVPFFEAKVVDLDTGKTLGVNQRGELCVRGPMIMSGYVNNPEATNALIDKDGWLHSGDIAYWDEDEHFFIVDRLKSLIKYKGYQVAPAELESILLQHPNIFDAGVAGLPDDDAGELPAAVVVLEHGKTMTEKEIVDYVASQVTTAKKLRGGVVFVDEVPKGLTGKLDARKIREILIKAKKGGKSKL
# How it was run: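 Biochemical qHTS: compounds run as interplate titrations against purified firefly enzyme, with D-luciferin and ATP each at its KM concentration. Light output recorded by CCD imaging.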
# [3] = qHTS assay to identify small molecule agonists of the constitutive androstane receptor (CAR) signaling pathway - cell viability counter screen (AID 1224836); further: nearly all actives have a fitted effect of over 45% in size; further: potency means the concentration at half of the fitted maximal effect
# How it was run: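 23 h treatment, 37 C, 5% CO2. Cell line: HepG2 stably expressing hCAR with a CYP2B6-2.2kb construct. Co-treatment: PK11195, 0.75 uM final. Read-out: CellTiter-Fluor fluorescence intensity.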
# [4] = qHTS assay to identify small molecule antagonists of the constitutive androstane receptor (CAR) signaling pathway - cell viability counter screen (AID 1224837); further: nearly all actives have a fitted effect of over 45% in size; further: potency means the concentration at half of the fitted maximal effect
# How it was run: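 CITCO at 50 nM final was added alongside compounds (15 concentrations) to double-stable hCAR/CYP2B6-2.2kb HepG2 cells. Following 23 hr at 37 C, cell viability was quantified by CellTiter-Fluor fluorescence intensity.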
# [5] = biological target: Nuclear receptor subfamily 1 group I member 3 (Homo sapiens) (UniProt Q14994); assay: qHTS assay to identify small molecule antagonists of the constitutive androstane receptor (CAR) signaling pathway (AID 1224838); further: nearly all actives have a fitted effect of over 40% in size; further: potency means the concentration at half of the fitted maximal effect
# Nuclear receptor subfamily 1 group I member 3 (Homo sapiens), sequence (Q14994 whole entry, looked up): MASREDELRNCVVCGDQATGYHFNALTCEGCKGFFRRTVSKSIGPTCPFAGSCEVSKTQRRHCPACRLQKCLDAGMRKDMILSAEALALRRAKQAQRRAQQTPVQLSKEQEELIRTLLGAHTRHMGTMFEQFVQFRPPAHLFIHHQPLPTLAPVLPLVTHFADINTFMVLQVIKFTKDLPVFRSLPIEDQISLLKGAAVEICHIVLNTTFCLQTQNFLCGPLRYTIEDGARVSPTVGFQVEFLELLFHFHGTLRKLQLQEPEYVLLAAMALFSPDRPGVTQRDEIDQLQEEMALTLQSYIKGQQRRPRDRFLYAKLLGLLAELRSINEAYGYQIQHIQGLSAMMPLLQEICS
# How it was run: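 Inhibition of CITCO-driven (50 nM final) CYP2B6 reporter expression is measured in HepG2 cells stably carrying hCAR. Fifteen compound concentrations are applied for 24 h at 37 C, followed by luciferase luminescence.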
# [6] = biological target: Nuclear receptor subfamily 1 group I member 3 (Homo sapiens) (UniProt Q14994); assay: qHTS assay to identify small molecule agonists of the constitutive androstane receptor (CAR) signaling pathway (AID 1224839); further: nearly all actives have a fitted effect of over 15% in size; further: potency means the concentration at half of the fitted maximal effect
# How it was run: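 Compounds tested at 15 concentrations on HepG2 cells stably harbouring hCAR and CYP2B6-2.2kb reporter constructs, co-treated with PK11195 (0.75 uM final), 24 h at 37 C; luminescent reporter signal quantified.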
# [7] = qHTS assay to identify small molecule antagonists of the estrogen related receptor signaling pathway with the pleiotropic PPARgamma coactivator (PGC) from Tox21 10K library - cell viability counter screen (AID 1224840; active means well fitted cell-killing curve with a large enough effect in the repeat runs, not every such curve was filed as active; further: nearly all actives have a fitted effect of over 40% in size)
# How it was run: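 Readout: fluorescence intensity from CellTiter-Fluor after 30 min at 37 C/5% CO2. Preceded by 17.5 h treatment of PGC/ERR cells with DMSO-dissolved compounds, added 6 h post-seeding.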
# [8] = biological target: Thyrotropin receptor (Homo sapiens) (UniProt P16473); assay: qHTS assay to identify small molecule agonists of the thyroid stimulating hormone receptor (TSHR) signaling pathway (AID 1224843; calls by dose curve; further: nearly all actives have a fitted effect of over 45% in size; further: potency means the concentration at half of the fitted maximal effect)
# Thyrotropin receptor (Homo sapiens), sequence (P16473 whole entry, looked up): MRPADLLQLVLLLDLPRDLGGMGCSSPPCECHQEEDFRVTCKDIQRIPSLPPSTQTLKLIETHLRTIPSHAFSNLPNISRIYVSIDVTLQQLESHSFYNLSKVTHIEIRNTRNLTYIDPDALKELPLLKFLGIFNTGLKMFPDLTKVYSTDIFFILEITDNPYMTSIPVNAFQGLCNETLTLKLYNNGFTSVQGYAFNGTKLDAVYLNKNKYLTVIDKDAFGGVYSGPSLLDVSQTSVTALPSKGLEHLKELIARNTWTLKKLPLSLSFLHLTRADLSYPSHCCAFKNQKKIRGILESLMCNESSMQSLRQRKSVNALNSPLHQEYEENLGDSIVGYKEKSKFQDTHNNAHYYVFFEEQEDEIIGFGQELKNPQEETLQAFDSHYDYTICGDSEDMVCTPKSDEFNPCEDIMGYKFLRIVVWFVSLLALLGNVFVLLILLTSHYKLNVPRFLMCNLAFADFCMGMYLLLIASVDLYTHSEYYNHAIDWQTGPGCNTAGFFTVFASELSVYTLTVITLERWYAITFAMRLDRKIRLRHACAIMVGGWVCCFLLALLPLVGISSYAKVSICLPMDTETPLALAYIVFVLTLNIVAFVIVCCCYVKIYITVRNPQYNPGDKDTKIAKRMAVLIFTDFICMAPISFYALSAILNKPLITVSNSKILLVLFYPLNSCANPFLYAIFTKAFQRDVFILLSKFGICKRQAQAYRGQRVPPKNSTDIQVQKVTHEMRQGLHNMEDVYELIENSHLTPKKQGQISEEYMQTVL
# How it was run: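 HEK293/TSHR, 800 cells/well; cpd 30 min RT; add cAMP-d2 + anti-cAMP-cryptate, 1 h RT; fluorescence read on plate reader. 15-pt titration, n=3.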
# [9] = qHTS assay to identify small molecule agonists of the hypoxia (HIF-1) signaling pathway - cell viability counter screen (AID 1224844; calls by dose curve; further: nearly all actives have a fitted effect of over 50% in size; further: potency means the concentration at half of the fitted maximal effect)
# How it was run: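 In this counter screen, HRE-bla ME-180 cell viability after 17 hrs of compound exposure at 37C was read by CellTiter-Glo luminescence, multiplexed with the beta-lactamase reporter measurement.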
# [10] = qHTS assay to identify small molecule agonists of H2AX (AID 1224845; active means well fitted activation curve with a large enough effect in the signal ratio in the repeat runs, not every such curve was filed as active; the % refers to the signal ratio)
# How it was run: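 Wild-type CHO-K1 cells, plated overnight, exposed 3hr at 37C to 15 concentrations (0.76% DMSO final). Lysed, then HTRF anti-pH2AX (S139) cryptate and anti-H2AX-d2 antibodies, 24 hr room temperature; 665/620 nm emission read.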
# [11] = qHTS assay to identify small molecule agonists of the hypoxia (HIF-1) signaling pathway (AID 1224846; active means well fitted activation curve with a large enough effect in the signal ratio in the repeat runs, not every such curve was filed as active; the % refers to the signal ratio)
# How it was run: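 ME-180 HRE-bla reporter cells; compounds in DMSO, 17 h at 37C; read-out beta-lactamase via CCF4-AM FRET.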
# [12] = qHTS RealTime-Glo MT Cell Viability Assay in HEK293 cells - 32 hour (AID 1224868); further: nearly all actives have a fitted effect of over 50% in size; further: potency means the concentration at half of the fitted maximal effect
# How it was run: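 HEK293 cells seeded with NanoLuc/prosubstrate reagent, rested 5 h at 37 C, then dosed and kept at 37 C up to 40 h. Nonlytic real-time luminescence from viable cells read at 0, 8, 16, 24, 32 and 40 h.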
# [13] = A CellTox Green Cytotoxicity Assay to monitor cytotoxicity in HEK293 cells - 0 hour (AID 1224869); further: nearly all actives have a fitted effect of over 50% in size
# How it was run: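 Real-time, in one plate: 600 HEK293 cells/well with dead-cell DNA dye, pinned compound after 5 h, 37 C incubation over 40 h; viable cells give no appreciable fluorescence.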
# [14] = qHTS RealTime-Glo MT Cell Viability Assay in HepG2 cells - 24 hour (AID 1224867); further: nearly all actives have a fitted effect of over 50% in size; further: potency means the concentration at half of the fitted maximal effect
# How it was run: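 HepG2 cells (600/well) were dispensed with RealTime-Glo reagents, incubated 5 h at 37 °C, then treated with compounds in DMSO for up to 40 h. Nonlytic NanoLuc luminescence reflecting viable cells was read at each stated time point.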
# [15] = qHTS assay to identify small molecule agonists of the estrogen related receptor signaling pathway with the pleiotropic PPARgamma coactivator (PGC) (AID 1224823)
# How it was run: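 In this quantitative high-throughput screen, an 18 h, 37 C treatment of PGC/ERR cells with compounds in DMSO preceded a One-Glo luminescence read taken after 30 min at room temperature.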
# [16] = qHTS assay to identify small molecule antagonists of the estrogen related receptor signaling pathway with the pleiotropic PPARgamma coactivator (PGC) from Tox21 10K library (AID 1224841; call rule not given here; further: potency means the concentration at half of the fitted maximal effect)
# How it was run: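 One-Glo luminescence, measured after half an hour at room temperature, quantified reporter output of PGC/ERR cells. These had been plated at 2,000 per well, incubated 6 h, dosed with compounds in DMSO, then kept 18 h at 37 C.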
# [17] = qHTS assay to identify small molecule agonists of the estrogen related receptor signaling pathway with the pleiotropic PPARgamma coactivator (PGC) from Tox21 10K library (AID 1224842); further: nearly all actives have a fitted effect of over 15% in size
# How it was run: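 PGC/ERR reporter cell line, 2,000 cells per well, incubated 6 h at 37 C before 23 nL compound in DMSO was added. After 18 h at 37 C, One-Glo luminescence read following 30 min at room temperature.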
# [18] = qHTS assay to identify small molecule agonists of H2AX - cell viability counter screen (AID 1224847; calls by dose curve; further: nearly all actives have a fitted effect of over 30% in size; further: potency means the concentration at half of the fitted maximal effect)
# How it was run: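 Compounds tested at 15 concentrations were incubated 3 hr at 37C with wild-type CHO-K1 cells; cellular ATP-based luminescence (CellTiter-Glo) indicated viability.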
# [19] = qHTS assay to identify small molecule agonists of the estrogen related receptor (ERR) signaling pathway from Tox21 library (AID 1224849; calls by dose curve; further: nearly all actives have a fitted effect of over 15% in size); conditions: ERR reporter cell line, ONE-Glo luciferase, 18 h; at 92.4 µM (top of the series)
# How it was run: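 Luciferase activity in ERR pathway reporter cells served as the agonist readout; exposure lasted 18 h at 37 C, with ONE-Glo detection after 30 min at room temperature.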
SMILES,Potency [1],Potency [2],Potency [3],Potency [4],Potency [5],Potency [6],Potency [7],Potency [8],Potency [9],Potency [10],outcome [11],Potency [12],Potency [13],Potency [14],outcome [15],Potency [16],Potency [17],Potency [18],"activity change, positive = activation [19]"
N#CC(Br)Br,inactive,inactive,inactive,inactive,inactive,inactive,inactive,inactive,inactive,inactive,inactive,inactive,inactive,,,,,,
CC(C)N(C(=O)SCC(Cl)=C(Cl)Cl)C(C)C,inactive,inactive,inactive,inactive,inactive,inactive,inactive,30.2 µM (active) and 15.4 µM (active),inactive,inactive,inactive,inactive,inactive,inactive,,,,,
CCCCNC(=O)n1c(NC(=O)OC)nc2ccccc21,inactive,63 µM (active),inactive,inactive,inactive,54.2 µM (active),inactive,inactive,inactive,inactive,inactive,,,inactive,,,,,
N#CCCCl,inactive,inactive,inactive,inactive,inactive,inactive,inactive,inactive,inactive,inactive,inactive,inactive,inactive,inactive,,,,,
C=C(C)[C@H]1Cc2c(ccc3c2O[C@@H]2COc4cc(OC)c(OC)cc4[C@@H]2C3=O)O1,8.75 µM (active) and 8.63 µM (active) and 376 nM (active),inactive,875 nM (active) and 1.54 µM (active) and 668 nM (active),1.96 µM (active) and 770 nM (active) and 531 nM (active),3.48 µM (active) and 19.3 µM (active) and 3.35 µM (active),inactive,inactive,24.7 µM (active) and 17.2 µM (active) and 26.6 µM (active),inactive,inactive,inactive,55.7 nM (active) and 11 nM (active) and 47.7 nM (active),inactive,27.9 µM (active) and 27.5 µM (active),inactive,34.8 nM (active) and 4.9 nM (active),inactive,91 nM (active),
CCC(=O)O[C@H]1CC[C@H]2[C@@H]3CCC4=CC(=O)CC[C@]4(C)[C@H]3CC[C@]12C,inactive,inactive,inactive,inactive,inactive,inactive,inactive,inactive,54.9 µM (active) and inactive,inactive,inactive,19.5 µM (active) and 23.9 µM (active),inactive,inactive,,,,101 µM (active) and inactive,
c1nc[nH]n1,inactive,inactive,inactive,inactive,,inactive,inactive,inactive,inactive,inactive,inactive,inactive,inactive,,,inactive,inactive,,1.27% (inactive) and 6.15% (inactive)
CCOP(=S)(OCC)O/N=C(\C#N)c1ccccc1,inactive,inactive,inactive,inactive,,,inactive,inactive,inactive,inactive,inactive,inactive,inactive,,,inactive,inactive,inactive,
CCCCC(CC)COC(=O)c1ccc(C(=O)OCC(CC)CCCC)c(C(=O)OCC(CC)CCCC)c1 (stereo not drawn),inactive,inactive,inactive,inactive,,inactive,inactive,inactive,inactive,inactive,inactive,inactive,,inactive,,,,inactive,
CC(C)c1ccc(CO)cc1,inactive,inactive,inactive,inactive,,,inactive,inactive,inactive,inactive,inactive,inactive,,inactive,,inactive,inactive,,
CC(C)(c1cc(Cl)c(O)c(Cl)c1)c1cc(Cl)c(O)c(Cl)c1,inactive,inactive,inactive,inactive,,,inactive,inactive,,inactive,,inactive,,inactive,,inactive,inactive,inactive,-0.444% (inactive) and -2.89% (inactive)
CC(C)=CC1C(C(=O)OCc2coc(Cc3ccccc3)c2)C1(C)C (stereo not drawn),inactive,inactive,inactive,inactive,,34.4 µM (active) and 27.3 µM (active),inactive,,inactive,inactive,inactive,inactive,inactive,,,,,,
O=C(NC(=O)c1c(F)cccc1F)Nc1ccc(Cl)cc1,inactive,inactive,inactive,inactive,,inactive and 1.22 µM (active),inactive,inactive,inactive,inactive,inactive,,inactive,inactive,,,,,
C=CCc1ccc(OC)cc1,inactive,inactive,inactive,inactive,,inactive,inactive,inactive,inactive,inactive,inactive,inactive,inactive,inactive,,,,inactive,
CC(C)(C)c1ccccc1O,inactive,inactive,inactive,inactive,,inactive,inactive,,inactive,inactive,inactive,inactive,inactive,,,,,,
CCC(CC)Nc1c([N+](=O)[O-])cc(C)c(C)c1[N+](=O)[O-],inactive,inactive,inactive,inactive,,49.2 µM (active) and 24.3 µM (active),inactive,inactive,inactive,inactive,inactive,inactive,inactive,,,inactive,inactive,,
CCCCCCCCOC(=O)c1ccccc1C(=O)OCCCCCCCC,inactive,inactive,inactive,inactive,,inactive and 17.2 µM (active),inactive,inactive,inactive,inactive,inactive,inactive,inactive,,,,,,
